# KCNQ2 enhance: potentiators of rat KCNQ2 potassium channel; 310,000 tested, 0.54% active; CHO-K1 KCNQ2, FluxOR thallium flux fluorescence; stronger effect = higher value; B-score at 10 µM;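 active = fluorescence ratio B-score at least 3 SD of library B-scores, with initial fluorescence B-score within 3 of them, cut at about 5.3 in these data; same plate scores as AID 2156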;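 note: B-score of peak minus minimum over baseline fluorescence ratio after K+ and Tl+ stimulus; positive B-score means potentiation of KCNQ2 with more thallium influx and brighter signal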
# Target sequence (O88943 whole entry, looked up): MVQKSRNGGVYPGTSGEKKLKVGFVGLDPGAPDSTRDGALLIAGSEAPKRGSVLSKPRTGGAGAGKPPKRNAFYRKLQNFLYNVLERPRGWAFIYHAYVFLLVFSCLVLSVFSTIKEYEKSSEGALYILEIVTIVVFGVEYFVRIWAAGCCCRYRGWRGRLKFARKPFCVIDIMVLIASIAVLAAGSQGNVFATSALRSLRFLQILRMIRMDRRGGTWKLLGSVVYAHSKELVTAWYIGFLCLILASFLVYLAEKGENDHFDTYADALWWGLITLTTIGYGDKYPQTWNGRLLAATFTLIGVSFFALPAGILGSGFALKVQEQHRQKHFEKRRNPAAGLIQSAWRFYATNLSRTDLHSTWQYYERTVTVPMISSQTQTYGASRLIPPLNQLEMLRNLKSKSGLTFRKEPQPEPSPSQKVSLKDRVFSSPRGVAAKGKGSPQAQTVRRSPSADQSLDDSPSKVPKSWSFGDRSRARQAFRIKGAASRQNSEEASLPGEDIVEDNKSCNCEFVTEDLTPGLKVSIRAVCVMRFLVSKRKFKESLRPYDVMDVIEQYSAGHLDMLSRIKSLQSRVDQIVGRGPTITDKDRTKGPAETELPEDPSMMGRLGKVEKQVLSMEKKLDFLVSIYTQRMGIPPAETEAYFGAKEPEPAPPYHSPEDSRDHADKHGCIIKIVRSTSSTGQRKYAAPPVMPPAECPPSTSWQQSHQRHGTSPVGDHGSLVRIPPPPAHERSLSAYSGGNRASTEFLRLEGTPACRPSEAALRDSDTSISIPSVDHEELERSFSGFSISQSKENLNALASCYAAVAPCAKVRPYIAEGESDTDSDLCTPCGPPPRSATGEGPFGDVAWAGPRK
# KCNQ2 block: rat KCNQ2 potassium channel inhibitors, primary screen, cell-based, CHO-K1, FluxOR thallium flux, B-score. Potassium voltage-gated channel subfamily KQT member 2 (Rattus norvegicus), O88943. 20 min; stronger effect = lower value. B-score at 10 µM. 310,000 tested, 1.1% active. AID 2156, 2009;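 active = fluorescence ratio B-score at most minus 3 library SDs, with starting brightness B-score within 2 library SDs, cut at about -5.5 in these data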
# The depositor's hits bear a star; i = inactive; nt = no result shown. An excerpt weighted towards active compounds, which were near 1.6% of everything screened.
SMILES,KCNQ2 enhance,KCNQ2 block
Cc1ccc(-n2nc(C)c3c(C)c(CCC(=O)Nc4ccc(CN5CCCC5)cc4)c(C)nc32)cc1,-7.9,-7.9*
CNC(=O)c1cc2c(-c3ccccc3)nn(C)c2s1,0.95,i
CC(NC(=O)COC(=O)C1CCN(c2ccc(C(F)(F)F)cn2)CC1)c1ccc(Br)cc1 (centres undefined),nt,i
Clc1ccccc1CSc1snnc1-c1ccccc1,-5.5,-5.5*
COc1ccc(S(=O)(=O)N2c3cc(C)ccc3OCC2C(C)(C)C)cc1 (centres undefined),-5.5,-5.5*
Cc1cc(C)n(CCNS(=O)(=O)c2ccc(C)c(C)c2)n1,1,i
O=C(NCc1ccco1)c1cc2nc(C3CC3)cc(C(F)(F)F)n2n1,0.43,i
Cc1cc(Cl)ccc1OCC(=O)NC(=S)Nc1ccccc1N1CCOCC1,nt,i
O=[N+]([O-])c1cccc(OCCCN2CCC(Cc3ccccc3)CC2)c1,-5.7,-5.7*
CCc1cc(SC#N)cc(CC)c1NC(=O)CCl,5.3*,i
Cn1c(=O)n(CCCO)c(=O)c2c1nc1n2CCCN1Cc1ccccc1,0.44,i
COc1cc(NC(=O)c2cc([N+](=O)[O-])ccc2NC(=O)CN2CCN(c3ccccn3)CC2)cc(OC)c1,nt,i
O=C(NCc1ccco1)c1cc2nc(-c3ccc4c(c3)OCO4)cc(C(F)(F)F)n2n1,-8.2,-8.2*
CN(Cc1ccccc1)C(=O)CSc1nc2ccccc2c(=O)n1Cc1ccco1,nt,i
CCOC(=O)C1=NN(C(=O)Cc2ccccc2)C(O)(c2ccc(Cl)cc2)C1 (centres undefined),nt,i
Cc1cc(C)cc(NC(=O)C(OC(=O)C2=COCCO2)c2ccccc2)c1 (centres undefined),-6.6,-6.6*
CCOc1cc2[nH]c(=S)n(CCOC)c(=O)c2cc1OCC,0.16,i
C=CCN(c1cccc(C(F)(F)F)c1)S(=O)(=O)c1cccc(C(=O)OCC(=O)NCCC)c1,6.6*,i
CCCN(Cc1nnc(-c2ccccc2Cl)o1)C(=O)c1oc2ccccc2c1C,nt,i
CCC(C)NC(=O)CCc1c(C)nc2c(c(C)nn2-c2ccccc2)c1C (centres undefined),1.9,i
COCCC(=O)N1CCC(Oc2ccc(C(=O)N3CCC(N(C)C)C3)cc2)CC1 (centres undefined),0.43,i
O=C(NCCC(=O)N1CCN(c2ccccn2)CC1)c1ccc(Br)cc1,0.86,i
C=CCOC(=O)C1=C(C)NC(SCC(=O)OCC)=C(C#N)C1c1ccc(O)c(OC)c1 (centres undefined),-8.1,-8.1*
COc1ccc(N2CCN(c3oc(COc4ccc(Cl)cc4Cl)nc3C#N)CC2)cc1,0.01,i
Cc1ccc(Cc2c(C)[nH]c(=S)[nH]c2=O)cc1,nt,i
SMILES,KCNQ2 enhance,KCNQ2 block
Cc1cccc(OCC(=O)Nc2cccc(-c3nnc(-c4ccccc4)o3)c2)c1C,0.59,i
O=C(NC(=S)NC1CCCC1)c1ccccc1Br,1.9,i
O=C(c1ccco1)N1CCN(c2ccc([N+](=O)[O-])cn2)CC1,nt,i
CCN(CC)CCn1c(NCc2ccco2)nc2ccccc21,0.5,i
O=C(CSCc1ccc(Cl)cc1)NCCSCc1ccco1,-6.4,-6.4*
Cc1cccc(NC(=O)Nc2cnccn2)c1C,0.89,i
CN1C(=O)OC(C)(C)C1=O,1.9,i
CCNC(=S)Nc1scc(-c2ccccc2)c1C(=O)OCC,12*,i
CC(C)(C)NC(=O)C(=O)NNC(=O)c1cccc(Br)c1,6.7*,i
Cn1cccc1C(=O)NCc1ccc(S(N)(=O)=O)cc1,0.87,i
Cc1cccc(C)c1NC(=O)c1c(-c2ccccc2)noc1C,-5.7,-5.7*
Cc1cc(C(=O)CN2C(=O)NC(c3ccccc3)(c3ccccc3)C2=O)c(C)n1Cc1ccccc1,nt,i
O=C(Nc1ccccc1Cc1ccccc1)c1oc2ccccc2c1COc1ccccc1,nt,i
CC(=O)c1cccc(NC(=O)NCc2ccc3c(c2)OCO3)c1,2.1,i
Cn1ccnc1Sc1nc(Nc2cccc(Cl)c2)nc(N2CCOCC2)n1,-6.2,-6.2*
Cc1cc(OCC(=O)NNC(=O)c2cccnc2)cc(C)c1Cl,0.42,i
O=C(NCC(=O)N1CCN(C(c2ccccc2)c2ccccc2)CC1)c1ccccc1F,0.65,i
CC1CCN(CCCNC(=O)c2ccc3c(=O)n(Cc4ccc(Cl)cc4)c(=S)[nH]c3c2)CC1,-5.9,-5.9*
O=[N+]([O-])c1ccccc1Sc1nccn1Cc1ccccc1,-6.5,-6.5*
Cc1ccc(C)c(CN2C(=O)NC3(CCCCCC3)C2=O)c1,1.2,i
CN(CC(=O)Nc1ccccc1-c1ccccc1)Cc1ccccc1Cl,-6.3,-6.3*
C=CCN(c1ccccc1)S(=O)(=O)c1cccc(C(=O)NCC(c2ccc(F)cc2)N2CCOCC2)c1 (centres undefined),-6,-6*
CCOc1ccc(C(=O)N2CCN(S(=O)(=O)c3cccs3)CC2)c(OCC)c1,nt,i
CC(OC(=O)c1ccccc1)C(=O)NCCC1=CCCCC1 (centres undefined),1.2,i
COCCn1c(=S)[nH]c2cc(C(=O)N3CC(C)CC(C)C3)ccc2c1=O (centres undefined),0.31,i
SMILES,KCNQ2 enhance,KCNQ2 block
ClC(Cl)c1nnc(-c2ccccc2)c(-c2c[nH]c3ccccc23)n1,nt,i
CC(C)OCCCn1c(=O)c2ccccc2n2c(CCC(=O)NC3CCN(Cc4ccccc4)CC3)nnc12,-6,-6*
O=C(NCCc1ccc(F)cc1)c1cc(=O)c2ccccc2o1,nt,i
COc1ccc(C(=O)NC(=S)Nc2ccccc2N2CCOCC2)cc1Br,nt,i
Cc1ccc(NC(=O)CN(C)CC(=O)Nc2ccccc2-c2ccccc2)cc1,nt,i
CC1CCC(C(C)C)C(OC(=O)COC(=O)c2cccn2C)C1 (centres undefined),nt,i
O=C(/C=C/c1ccccc1)N(c1ccccn1)C1CCCCC1,nt,i
CC(=O)c1ccc(-c2cccc(-c3nc4ccccn4c3NC3CCCCC3)c2)cc1,-5.8,-5.8*
NS(=O)(=O)c1ccc(CCNC(=O)c2ccc(OCC3CCCO3)cc2)cc1 (centres undefined),0.22,i
Cc1nn(-c2ccccc2)c2ncc(C(=O)c3cc(Cl)ccc3O)cc12,nt,i
COc1ccc(-c2csc3ncnc(N4CCN(S(=O)(=O)c5cccs5)CC4)c23)cc1,nt,i
Cc1c(Cl)cccc1NC(=O)CNc1cccc(C(F)(F)F)c1,-6,-6*
Cc1cc(C)nc(SCc2nnc(SCc3ccc([N+](=O)[O-])cc3)n2Cc2ccco2)n1,-5.8,-5.8*
COc1ccccc1/C=C(/CC(=O)NCc1ccccc1)c1nc2ccccc2s1,nt,i
CCCn1c(=O)c(C(=O)NCCc2ccccc2)c(O)c2ccccc21,nt,i
COc1ccc(/C=C/c2nc(-c3ccccc3O)n[nH]2)cc1OC,10*,i
Cn1c(=O)[nH]c(=O)c2c1nc([N+](=O)[O-])n2Cc1ccccc1,-6.2,-6.2*
[N-]=[N+]=NC1CC(CO)OC1n1ccc(=O)[nH]c1=O (centres undefined),0.67,i
Cc1cccc(C(=O)O/N=C2/CC3CCC2(C)C3(C)C)c1 (centres undefined),-5.7,-5.7*
Cc1ccc(C2=NN(C(=O)CCl)C(c3ccco3)C2)o1 (centres undefined),nt,i
CCOC(=O)N1CCN(S(=O)(=O)N2CCCC(C(=O)NCc3cccc(OC)c3)C2)CC1 (centres undefined),nt,i
